Screening data: PubChem BioAssay, Buhrlage Lab, Dana-Farber Cancer Institute and Novartis Institutes for BioMedical Research (Cambridge, Mass)
USP28 block: human USP28 deubiquitinase inhibition. AID 1645857. 47,000 compounds, 3% hits. inhibition, % at 25 µM. purified USP28, Ub-rhodamine cleavage fluorescence, 30 min. Q96RU2
USP30 block: inhibitors of human USP30 deubiquitinase; Q70CQ3; purified USP30, Ub-rhodamine cleavage fluorescence; inhibition, % at 25 µM; 47,000 compounds, 5.3% hits; AID 1645860
USP17 inh: blocks human USP17 ubiquitin-rhodamine cleavage. 47,000 compounds, 6.5% hits. A8MUK1. inhibition, % at 50 µM. purified USP17, Ub-rhodamine cleavage fluorescence, 3 h. AID 1645855
Target sequence (A8MUK1 whole entry, looked up): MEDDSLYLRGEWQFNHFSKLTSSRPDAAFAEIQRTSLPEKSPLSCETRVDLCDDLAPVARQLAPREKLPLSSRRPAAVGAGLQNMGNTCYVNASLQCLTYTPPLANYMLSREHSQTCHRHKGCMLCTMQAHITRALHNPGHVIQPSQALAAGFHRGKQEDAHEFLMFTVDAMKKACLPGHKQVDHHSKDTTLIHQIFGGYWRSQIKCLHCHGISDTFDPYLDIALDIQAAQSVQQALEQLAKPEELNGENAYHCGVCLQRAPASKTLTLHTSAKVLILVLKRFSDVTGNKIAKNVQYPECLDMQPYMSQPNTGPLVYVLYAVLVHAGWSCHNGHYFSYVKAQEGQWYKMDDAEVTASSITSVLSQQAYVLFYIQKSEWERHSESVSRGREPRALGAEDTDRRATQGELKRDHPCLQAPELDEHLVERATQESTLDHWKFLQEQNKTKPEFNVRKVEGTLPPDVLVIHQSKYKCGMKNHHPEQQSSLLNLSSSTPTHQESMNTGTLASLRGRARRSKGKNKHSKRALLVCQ
OTUD3 inh: inhibitors of human OTUD3 deubiquitinase; Q5T2D3; purified OTUD3, Ub-rhodamine fluorescence, 2 h; inhibition, % at 25 µM; 47,000 compounds, 0.7% hits
Starred values were filed as active, the others as inactive; i = inactive; / = no result shown. An excerpt weighted towards active compounds, which were near 11% of everything screened. No stated cut-off is given here; in the data, active means inhibition above about 30%; inactive means the rest.

SMILES	USP28 block	USP30 block	USP17 inh	OTUD3 inh
CCC(C)C1OC(=O)C(CCC(=O)O)N(C)C(=O)C(C(C)C)NC(=O)C2CCCCN2C(=O)[C@H]([C@H](C)CC)NC(=O)C(CCC(=O)O)N(C)C(=O)C(C(C)C)N(C)C(=O)CNC(=O)C2CCCN2C(=O)C(Cc2ccccc2)NC1=O (stereo partly drawn)	-13.9	-13.8	-0.9	-23.8
CCCCCCCCC/C=C/C(=O)CCc1c(O)c(C=O)c2c(c1O)C(=O)OC2O (stereo not drawn)	71.0*	-8.9	75.0*	74.6*
CCOc1ccc(NC(=O)Cn2c(-c3ccccc3)cc(C(C)=O)c2C)cc1	10.7	36.6*	/	14.9
Cc1ccc(Cn2c(=O)c3ccccc3n3c(CCC(=O)N4CCN(c5ccccn5)CC4)nnc23)cc1	27.2	55.0*	43.2*	19.1
COc1ccc(-c2nc3c4c(C)c(C)n(CCO)c4ncn3n2)cc1	/	/	1.8	0.1
Cc1ccc(NC(=O)Cn2cc(-c3nc(C4CC4)no3)ccc2=O)cc1C	1.1	-24.2	18.0	10.0
COc1cc(C2c3[nH]c4ccccc4c3C[C@@H]3C(=O)N(Cc4ccco4)CC(=O)N23)cc(OC)c1OC (stereo partly drawn)	-8.1	-29.2	-2.9	0.7
CC(=O)N1c2ccc(S(=O)(=O)N3CCC(C(=O)NCCc4ccc(C)cc4)CC3)cc2CC1C (stereo not drawn)	1.4	3.7	-4.0	6.0
O=C(Nc1ccc(N2CCN(Cc3ccc(F)cc3)C2=O)nc1)C1CCC1	38.4*	62.6*	60.1*	22.5
Cc1ccc(OCc2nc(C#N)c(N3CCCCC3)o2)cc1	36.8*	12.3	26.4	22.5
Cc1cc(C)c(NC(=O)CSc2nc3cn(C)nc3c(=O)n2CC2CC2)c(C)c1	17.9	69.8*	60.8*	-1.4
COc1ccc(/C=C/C(=O)Nc2ccc(OC)nc2)cc1	17.1	-44.8	22.7	-6.1
N#Cc1c(Cl)cccc1Oc1ccc(S(=O)(=O)N2CCC(O)CC2)cc1	16.7	18.4	66.1*	-1.5
CCc1c(C)nc2c(-c3ccccc3)c(Cc3ccccc3)[nH]n2c1=O	12.1	26.5	17.3	21.8
COc1ccc(-c2nc(-c3cn(-c4ccccc4)nn3)no2)c(OC)c1	54.3*	94.1*	70.5*	34.5*
COc1cccc(-n2ccc(=O)c(-c3nc(-c4ccccc4Cl)no3)n2)c1	41.0*	65.9*	/	22.7
Cc1ccc(CNC(=O)c2c(O)c3ccccc3[nH]c2=O)cc1	12.4	21.3	22.7	11.8
COc1ccc(O)c(C(=O)OCc2cc(=O)oc3ccc4ccccc4c23)c1	-12.6	-191.6	50.9*	-31.8
O=C(O)c1ccccc1N(Cc1ccccc1)C(=O)COc1ccccc1	-5.8	-56.3	8.8	2.8
CCOC(=O)c1cnc(-c2cccs2)[nH]c1=O	0.0	3.7	5.8	-6.4
O=C(NCc1ccc2c(c1)OCO2)c1ccsc1	-4.9	-1.8	-8.6	-5.4
Cc1ccc2c(Nc3ccccc3)c(-c3nc(C4CC4)no3)cnc2n1	47.7*	-188.8	5.0	-20.9
N#C/C(=C\c1ccc(OCc2cccc(C(=O)O)c2)cc1)c1ccc(F)cc1	28.8	0.1	69.4*	8.3
COc1ccc(/C=C/C(=O)Nc2ccc3c(c2)OCCO3)cc1	/	/	-3.0	1.7
COc1ccc(C(=O)CSc2nnc(-c3cccnc3)n2-c2ccccc2)cc1	-0.2	51.7*	41.6*	8.3
SMILES	USP28 block	USP30 block	USP17 inh	OTUD3 inh
CCc1ccc(-n2ccc(=O)c(-c3nc(-c4ccncc4)no3)n2)cc1	/	/	38.8*	-2.4
Cc1cc2c(cn1)C(=O)c1c(O)cc(O)cc1C2=O	33.5*	-215.5	11.3	12.5
COc1ccc(-c2nc(-c3cn(-c4cccc(Cl)c4)nn3)no2)c(OC)c1	/	/	64.9*	-3.3
CCc1ccccc1NC(=O)N1CCC2(CC1)Nc1ccccc1-n1cccc12	11.0	2.9	45.4*	10.2
O=C(CN1C(=O)CCOc2ccccc21)N1CCN(c2cccc(C(F)(F)F)c2)CC1	-8.4	-2.8	-15.3	-13.9
Fc1cccc(-n2cc(-c3noc(-c4cccnc4)n3)nn2)c1	20.9	60.9*	53.5*	6.0
Cc1cccc(Nc2nc(C)c(C(=O)NCCN3CCOCC3)s2)n1	-4.9	-14.2	-2.7	1.8
CCn1cnc2c(-c3ccccc3)cn(CC(=O)NCc3ccc4c(c3)OCO4)c2c1=O	8.7	19.7	50.6*	6.8
CC1CC(=O)c2c(cc3c(-c4c(O)cc(O)c5c(O)c6c(cc45)OC(C)CC6=O)c(O)cc(O)c3c2O)O1 (stereo not drawn)	85.2*	8.7	88.1*	78.5*
Cc1nnc(-c2ccc3ccn(CC(=O)NC4CCCC4)c3c2)o1	-8.3	1.8	-10.9	-5.8
Cc1ccc(-c2nc(-c3ccccc3)c(S(=O)(=O)CC(=O)Nc3ccc(F)c(Cl)c3)[nH]2)cc1	18.5	43.8*	24.3	1.2
COc1ccc(-c2nn(-c3ccccc3)c3[nH]c(=O)c(CNc4ccc5c(c4)OCCO5)cc23)cc1OC	10.1	-35.8	43.5*	-3.5
Cc1nc2ccc(NC(=O)c3cccc(C(F)(F)F)c3)cc2nc1C	-10.9	-64.2	-16.0	-28.6
Cc1cc(=O)oc2cc(OCC(=O)NC(C)CCc3ccccc3)ccc12 (stereo not drawn)	-1.0	-0.4	-5.7	0.5
Cc1ccc2nc(-c3ccc(NC(=O)COc4ccc5c(c4)OCO5)cc3)sc2c1	0.9	2.9	14.0	10.5
Cc1ccc(CNCc2cc3c(-c4ccc(F)cc4)nn(-c4ccccc4)c3[nH]c2=O)cc1	-32.4	-164.6	-35.3	-25.1
Cc1ccccc1-c1nnc(-c2ccc(C(=O)N(C)C(C)c3ccccc3)cc2)o1 (stereo not drawn)	-6.5	-6.6	4.5	0.0
CN(C(=O)Cn1c(=O)n(CCC(=O)NCc2ccc3c(c2)OCO3)c(=O)c2ccccc21)C1CCCCC1	11.6	30.3*	0.0	12.3
O=C(NC1CCN(Cc2ccccc2)CC1)c1[nH]nc2c1COc1ccccc1-2	66.6*	7.8	19.0	3.9
Cc1ccc(CN2CCc3oc(C)c(C(=O)N4CCC(C(N)=O)CC4)c3C2)cc1	-31.4	-131.1	-42.2	-30.1
O=C(COc1ccc2c(c1)CCC2)Nc1ccc2c(c1)CCC2	13.2	16.9	59.1*	4.1
COc1cccc(C(=O)NCc2[nH]nc3ccccc23)c1	28.1	26.9	56.6*	-7.7
Cc1cn2c(=O)cc(COC(=O)c3ccccc3Cl)nc2s1	6.8	7.8	1.5	4.8
COc1ccc(C2C(C(=O)C(C)(C)C)N3c4ccc(Cl)cc4C=CC3C23C(=O)c2ccccc2C3=O)cc1 (stereo not drawn)	-202.1	i	-106.8	-153.9
COc1ccccc1N1CCN(C(=O)c2nnn(-c3ccc(C)cc3)n2)CC1	-0.9	11.3	-14.9	-1.6
SMILES	USP28 block	USP30 block	USP17 inh	OTUD3 inh
Cc1nnc(-c2ccc3ccn(CC(=O)N4CCCc5ccccc54)c3c2)o1	/	/	85.9*	2.1
O=C(c1nnc(-c2cc(S(=O)(=O)N3CCCCCC3)c[nH]2)o1)N1CCCC1	5.8	29.6	21.1	7.4
COc1ccc(-c2ccnc(-c3ccc(OCc4cccc(F)c4)cc3)n2)cc1	11.8	40.7*	56.2*	21.7
O=C(CCn1c(=O)c2ccccc2n(Cc2cccc([N+](=O)[O-])c2)c1=O)N1CC=C(c2ccccc2)CC1	17.7	39.5*	7.8	9.1
COc1ccc(COc2ccc3c(C)c(CC(=O)N4CC[C@@]5(O)CCCC[C@H]5C4)c(=O)oc3c2)cc1	20.4	52.0*	46.1*	8.2
CCn1cc2nc(SCC(=O)NC3CCCC3)n(Cc3ccccc3)c(=O)c2n1	-0.2	0.8	0.6	1.3
Cc1cn2nc(N3CCC(C4CCCCCN4C(N)=O)CC3)sc2n1 (stereo not drawn)	6.2	10.1	12.0	10.2
Cc1ccc(S(=O)(=O)N2CCc3nc(C)ncc3C2)c(C)c1	-9.8	-27.0	-10.8	-11.5
